Results taken from PubChem BioAssay AID1159580 (chemical genetic matrix, 2015).
The whole screen tested about 5,500 compounds, of which about 2,000 (36%) were called active. Another 18% or so got no clear call; they are omitted. Cut-off read from the data, not from the text of the source: active = normalized growth mostly below about 0.91 (no sharp cut-off); inconclusive = no clear call, values can overlap the other calls; inactive = mostly above about 0.92. The list shows a part of the results.

Assay: chemical genetic growth profiling, strain panel (AID 1159580);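 note: tested at 20 µM; growth read once vehicle control cultures reached saturation at 30 °C; 1 = growth at the plate median or of vehicle wells; lower values mean less growth of the strain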
Details: S. cerevisiae deletion strains, growth OD

Measured: normalized growth

N#C/C(=N/Nc1ccccc1Cl)S(=O)(=O)c1ccc(Cl)cc1
inactive: locus YAR019C, strain CDC15, hits give low values 0.976 | locus YBL105C, strain PKC1, hits give low values 0.97 | locus YBR135W, strain CKS1, hits give low values 0.964 | locus YBR136W, strain MEC1, hits give low values 0.968 | locus YBR160W, strain CDC28, hits give low values 0.969 | locus YDL017W, strain CDC7, hits give low values 0.976 | locus YDL028C, strain MPS1, hits give low values 0.975 | locus YDL101C, strain DUN1, hits give low values 0.978 | locus YDL108W, strain KIN28, hits give low values 0.977 | locus YDL132W, strain cdc53, hits give low values 0.971 | locus YDL214C, strain PRR2, hits give low values 0.889 | locus YDR052C, strain DBF4, hits give low values 0.966 | locus YDR054C, strain cdc34, hits give low values 0.966 | locus YDR226W, strain ADK1, hits give low values 0.974 | locus YDR477W, strain SNF1, hits give low values 0.889 | locus YER123W, strain YCK3, hits give low values 0.882 | locus YER133W, strain GLC7, hits give low values 0.909 | locus YFL009W, strain cdc4, hits give low values 0.968 | locus YFL029C, strain CAK1, hits give low values 0.969 | locus YFR003C, strain YPI1, hits give low values 0.973 | locus YFR019W, strain FAB1, hits give low values 0.859 | locus YFR028C, strain CDC14, hits give low values 0.95 | locus YGR040W, strain KSS1, hits give low values 0.889 | locus YGR052W, strain FMP48, hits give low values 0.869 | locus YGR092W, strain DBF2, hits give low values 0.715 | locus YHR030C, strain SLT2, hits give low values 0.916 | locus YHR079C, strain IRE1, hits give low values 0.955 | locus YHR082C, strain KSP1, hits give low values 0.918 | locus YHR205W, strain SCH9, hits give low values 0.866 | locus YIL147C, strain SLN1, hits give low values 0.968 | locus YJL095W, strain BCK1, hits give low values 0.852 | locus YJL128C, strain PBS2, hits give low values 0.944 | locus YJL157C, strain FAR1, hits give low values 0.909 | locus YJR016C, strain ILV3, hits give low values 0.974 | locus YJR066W, strain TOR1 (second series), hits give low values 0.877 | locus YJR066W, strain TOR1, hits give low values 0.962 | locus YKL048C, strain ELM1, hits give low values 0.886 | locus YKL067W, strain YNK1, hits give low values 0.911 | locus YKL101W, strain HSL1, hits give low values 0.835 | locus YKL193C, strain SDS22, hits give low values 0.976 | locus YKL203C, strain TOR2, hits give low values 0.943 | locus YLR113W, strain HOG1, hits give low values 0.877 | locus YLR133W, strain CKI1, hits give low values 0.847 | locus YLR403W, strain SFP1, hits give low values 0.811 | locus YML070W, strain DAK1, hits give low values 0.883 | locus YMR001C, strain CDC5, hits give low values 0.969 | locus YMR205C, strain PFK2 (second series), hits give low values 0.918 | locus YMR277W, strain FCP1, hits give low values 0.973 | locus YNL006W, strain LST8, hits give low values 0.979 | locus YNL020C, strain ARK1, hits give low values 0.828 | locus YNL161W, strain CBK1, hits give low values 0.971 | locus YNL183C, strain NPR1, hits give low values 0.94 | locus YNL207W, strain RIO2, hits give low values 0.954 | locus YNL222W, strain SSU72, hits give low values 0.977 | locus YNL307C, strain MCK1 (second series), hits give low values 0.787 | locus YOL078W, strain AVO1, hits give low values 0.968 | locus YOL136C, strain PFK27, hits give low values 0.832 | locus YOR061W, strain CKA2, hits give low values 0.851 | locus YOR119C, strain RIO1, hits give low values 0.957 | locus YOR231W, strain MKK1, hits give low values 0.895 | locus YOR329C, strain SCD5, hits give low values 0.979 | locus YPL031C, strain PHO85, hits give low values 0.856 | locus YPL153C, strain RAD53, hits give low values 0.889 | locus YPL204W, strain HRR25, hits give low values 0.814 | locus YPL209C, strain IPL1, hits give low values 0.975 | locus YPL256C, strain CLN2, hits give low values 0.939 | locus YPR025C, strain CCL1, hits give low values 0.978 | locus YPR106W, strain ISR1, hits give low values 0.966 | locus YPR111W, strain DBF20, hits give low values 0.961 | strain NNK1, hits give low values 0.952 | strain TSCII, hits give low values 0.956
